Test results: PubChem BioAssay (NCI)
“And” between values parts separate entries of the source, which are not always exact repeats. Identical values can stand only once. Compounds without any hit were thinned out: in the full panel of roughly 83,000, 20% have a hit.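 Treatment: one concentration, 48 hours, 96-well format. Scoring: percent growth, with anything below 10 considered active.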 The source made the active and inactive calls.

These compounds were tested on SW-620 colon (assay: NCI-60 one-dose screen, 48 h (100 = growth as untreated, 0 = no growth, -100 = all killed)). Settings: 1 µM.
Procedure: Growth inhibition of the SW-620 human tumor cell line is measured as a screen for anti-cancer activity. Cells are grown in 96 well plates and exposed to the test compound for 48 hours. Compounds are tested at a single concentration, which is 10^-5 M for most compounds. The reported endpoint is percent growth (GI% or GIPRCNT), where numbers from 0 - 100% represent growth inhibition, and numbers from -100% - 0 represent cell death. For example, a value of 40 represents 60% growth inhibition. A value of 0 means no net growth occurred over the course of the experiment. A value of -40 indicates 40% of cells at the beginning of the experiment died by the end of the experiment. A value of -100 means all cells are dead at the end of the experiment.
NCI-60 Human Tumor Cell Lines Screen was performed using the standard one-dose NCI protocol, which is described in more detail at https://dtp.cancer.gov/discovery_development/nci-60/default.htm.
Compounds with GIPRCNT values below 10 were considered active. Activity score was based on GIPRCNT using the following formula: […]
Score is 0 for GIPRCNT values of 100 or above, 50 for GIPRCNT values of 0, and 100 for GIPRCNT values of -100.
In the case of CNC(=O)c1cc(Oc2ccc(CC(=O)Nc3cc(C(C)(C)C)nn3C)cc2)ccn1, the growth was 106% (inactive).

Same assay, conditions: 10 µM
In the case of CNC(=O)c1cc(Oc2ccc(CC(=O)Nc3cc(C(C)(C)C)nn3C)cc2)ccn1, the growth was 87.2% (inactive).

Same assay, conditions: 10 µM unless noted
For CCCCCCCCCCCCCCCCOc1ccc(C)cc1, the growth was 101% (inactive).
In the case of COC(=O)/C=C/c1cc(O)c2c(c1)C(C(=O)OC)C(c1ccc(O)c(O)c1)O2 (stereo not given), the growth was 19.4% (inactive) and 29.6% (inactive).
NC(=S)NS(=O)(=O)c1ccc(N)cc1 was tested, and the growth was 110% (inactive).
For O[C@H](c1cc(C(F)(F)F)nc2c(C(F)(F)F)cccc12)[C@@H]1CCCCN1, the growth was 71% (inactive) and 74.1% (inactive).
CC12CCC(CC1)C(C)(C)O2 was tested, and the growth was 104% (inactive).
For CCOC(=O)c1sc(N)nc1-c1ccccc1, the growth was 109% (inactive).
With CC(=O)c1ccccc1O the growth was 103% (inactive) and 105% (inactive) and 113% (inactive).
COc1ccc2cc3[n+](cc2c1OC)CCc1cc2c(cc1-3)OCO2 was tested, and the growth was 79.3% (inactive) and 92.3% (inactive).
In the case of COc1cc(-c2nccc3cc4c(cc23)OCO4)cc(OC)c1OC, the growth was 16.7% (inactive) and 17.5% (inactive).
CCN(CC)CCOc1ccc(/C=N/Nc2nc3c([nH]2)c(=O)n(C)c(=O)n3C)cc1 was tested, and the growth was 108% (inactive) and 104% (inactive).
For Clc1nc(Oc2ccccc2)nc(-c2cn(-c3ccccc3)c3ccccc23)n1, the growth was 12.4% (inactive).
With O=C(O)C1C2C=CC(C2)C1C(=O)O (stereo not given) the growth was 104% (inactive) and 22.1% (inactive) and 103% (inactive).
CCCCCCCCCCCCOc1ccccc1C=O was tested, and the growth was 101% (inactive).
With CCN(CC)CCNc1cc(-c2cccc(OC(F)(F)F)c2)nc2ccc(N3CCCC3)cc12 the growth was 31% (inactive) and 0.803% (active) and 8.35% (active).
In the case of Cn1c(=O)n(-c2ccc(C(C)(C)C#N)cc2)c2c3cc(-c4cnc5ccccc5c4)ccc3ncc21, the growth was 8% (active) and 3.15% (active).
With Cc1ccc(NCSc2ccc(Cl)cc2)cc1 the growth was 86.2% (inactive) and 96.6% (inactive).
With c1ccc(N(c2ccccc2)c2ccccc2)cc1 the growth was 103% (inactive).
In the case of O=C1c2c(O)cc(O)cc2OC(c2ccc(O)c(O)c2)C1O (stereo not given), the growth was 104% (inactive).
In the case of O=Nc1ccc(O)cc1, the growth was 86.1% (inactive) and 94.1% (inactive).
With CCOc1ccc2c(S(=O)(=O)O)cccc2c1[N+](=O)[O-] the growth was 107% (inactive) and 98.2% (inactive).
With Cc1cc(=O)[nH]c(O)c1C#N the growth was 102% (inactive) and 106% (inactive).
For O=S(=O)(Nc1ccccc1)C1CCCCC1, the growth was 106% (inactive) and 107% (inactive).
Cc1cc(O)c(C(C)C)cc1N was tested, and the growth was 109% (inactive) and 102% (inactive).
CC1(c2ccc3ccccc3c2)CCC(=O)O1 (stereo not given) was tested, and the growth was 108% (inactive).
C/C(=N\NC(=O)c1ccncc1)c1ccccc1O was tested, and the growth was 34.2% (inactive) and 42.3% (inactive).
In the case of O=C(CCc1ccc(O)cc1)N/N=C/c1cc(Br)ccc1O, the growth was 59.5% (inactive).
In the case of CC(C)Cc1ccc(C(C)C(=O)NCc2ccc(Cn3c(=O)sn(CCCI)c3=O)cc2)cc1 (stereo not given), the growth was 66.5% (inactive) and -63.2% (active).
CNc1ccc2nc3ccc(=[N+](C)C)cc-3sc2c1 was tested, and the growth was 0.782% (active) and 2.58% (active).
In the case of O=S1(=O)CC(Br)C(Br)C1 (stereo not given), the growth was 32.1% (inactive) and 29.8% (inactive).
COc1cc2c(c(OC)c1OC)-c1ccc(OC)c(=O)cc1[C@@H](NC(C)=O)CC2 was tested, and the growth was 23.7% (inactive) and 18.3% (inactive) and 26.4% (inactive).
With CCOC(=O)Nc1ccc2c(c1)/C(=N\NC(N)=S)c1ccccc1-2 the growth was 80.7% (inactive) and 81.2% (inactive).
With COc1ccc2nc(Cl)cc(C)c2c1 the growth was 102% (inactive) and 122% (inactive).
In the case of O=C1CCN(Cc2ccccc2)C(=S)N1, the growth was 105% (inactive).
Cc1cc(O)c2c(c1)C(=O)c1cc(O)cc(O)c1C2=O was tested, and the growth was 100% (inactive) and 97.3% (inactive).
In the case of CNC(=O)c1cccc(-c2ccc3c(N4CCOC[C@@H]4C)nc(N4CCOC[C@@H]4C)nc3n2)c1, the growth was 11.4% (inactive) and 5.84% (active).
Cc1cc(O)c(C(C)C)cc1S(=O)(=O)O (tested in a mixture with another compound) was tested, and the growth was 109% (inactive) and 23.2% (inactive) and 102% (inactive).
In the case of COc1cc(NS(C)(=O)=O)ccc1Nc1c2ccccc2nc2c(C)cccc12, the growth was 6.14% (active) and 16.4% (inactive).

Same assay, conditions: 30 µM
For CNC(=O)c1cc(Oc2ccc(CC(=O)Nc3cc(C(C)(C)C)nn3C)cc2)ccn1, the growth was 97.8% (inactive).
